Measured values published in PubChem BioAssay AID2289 (National Center for Advancing Translational Sciences (NCATS), 2010).
Screen size: about 340,000 compounds; about 3,300 (0.97%) were called active. Another 9% or so got no clear call; they are omitted. The call rests on the fitted dose curve; in most records, active means well fitted inhibition curve with a large enough effect; inconclusive means small, poorly fitted or top-dose-only effect, or effect the other way; inactive means flat fitted curve, though single readings scatter. The list shows a part of the results.

assay: qHTS Assay for Modulators of miRNAs and/or Inhibitors of miR-21; details: HeLa miR-21-FLuc reporter, luciferase luminescence, 48 h; actives lower the signal; further: nearly all actives have a fitted effect of over 55% in size
Method in brief: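 HeLa cells endogenously expressing miR-21, stably carrying CMV-driven firefly luciferase with a downstream miR-21 binding site, 2000 cells/well. Titrations up to approximately 40 uM, 48 hours; luciferase luminescence read.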
Potency means the concentration at half of the fitted maximal effect.

Row | Structure (SMILES) | Potency
1 | COc1cccc(NCCC(=O)c2cccc([N+](=O)[O-])c2)c1 | 13.1 µM (active)
2 | O=C(Nc1ccc([N+](=O)[O-])cc1)c1ccccc1F | 4.14 µM (active)
3 | CCc1ccc2oc(C(=O)Nc3nonc3CC)c(C)c2c1 | 2.93 µM (active)
4 | CN(Cc1nc(-c2cccc(Cl)c2)no1)C1CCOCC1 | 7.36 µM (active)
5 | Cc1cc2cc3c(N)[nH]nc3nc2cc1C | 14.7 µM (active)
6 | Clc1ccc(COc2ccccc2-c2ccnc3ncnn23)cc1 | 13.1 µM (active)
7 | COc1ccc(C2=NN(C(=O)c3ccccc3C(=O)O)C(c3ccccc3O)C2)cc1 (centres undefined) | 5.85 µM (active)
8 | CCCCCCSc1nc(N)c2c3c(sc2n1)CCCC3C (centres undefined) | 14.7 µM (active)
9 | C/C(=N\NC(=O)c1ccoc1C)c1ccc(Br)s1 | 11.7 µM (active)
10 | COc1ccc(/C(C)=N/Nc2nncc3ccccc23)cc1 | 0.826 µM (active)
11 | Oc1c(C2=NCCNC(C(F)(F)F)=C2)ccc2ccccc12 | 2.07 µM (active)
12 | CCc1ccc2nc3n[nH]c(N)c3cc2c1 | 2.33 µM (active)
13 | CC(=O)Nc1cc2nn(-c3ccccc3)nc2cc1Cl | 0.464 µM (active)
14 | Cc1c(/C=C/C(=O)c2cccs2)cnn1C | 14.7 µM (active)
15 | COc1ccccc1N1CCN(C(=S)NC(=O)/C=C/c2ccccc2)CC1 | 9.27 µM (active)
16 | Clc1cccc(Cl)c1C1=NOC(c2nnc(-c3ccccc3)o2)C1 (centres undefined) | 13.1 µM (active)
17 | Brc1c(CSc2nc3ccccc3o2)nc2ncccn12 | 7.36 µM (active)
18 | Cc1ccc(NC(=O)Nc2ccc3c(c2)OCO3)cc1F | 0.736 µM (active)
19 | O=C(Nc1ccn(-c2ccccc2)n1)c1ccccc1Br | 13.1 µM (active)
20 | COc1nc(Nc2cccc(C(F)(F)F)c2)nc(OC)n1 | 14.7 µM (active)
21 | COCC(=O)n1nc(-c2ccco2)nc1NCc1ccccc1Cl | 16.5 µM (active)
22 | Cc1cc2oc(C(=O)Nc3nonc3C)c(C)c2cc1C | 0.656 µM (active)
23 | CC(C)CC(=O)Nc1ccc2nn(-c3ccccc3)nc2c1 | 0.656 µM (active)
24 | Cc1ccc(/C(N)=N/OC(=O)c2ccc3c(c2)OCO3)cc1 | 0.464 µM (active)
25 | C/C(=N\Nc1nc2ccccc2s1)c1ccc2c(c1)OCO2 | 10.4 µM (active)
26 | CCC(N=c1cc(-c2ccc(OC)cc2)oc2ccc(C)cc12)C(=O)O (centres undefined) | 0.293 µM (active)
27 | Cc1ccc(-n2nnc(-c3ccnc4ccccc34)n2)cc1 | 1.85 µM (active)

Row | Structure (SMILES) | Potency
28 | Cc1ccc(Nc2nc(N)c([N+](=O)[O-])c(NCc3ccco3)n2)cc1 | 18.5 µM (active)
29 | COc1ncccc1-c1nnn(-c2ccc(C)cc2)n1 | 1.47 µM (active)
30 | Cc1cc(N2CCN(C)CC2)nc2ccc(NC(=O)Nc3ccccc3Cl)cc12 | 0.585 µM (active)
31 | O=C(O)c1cccc(N/N=C/c2cccnc2)c1 | 2.93 µM (active)
32 | O=C(O)c1cnn(-c2nc(-c3ccc(Cl)c(Cl)c3)cs2)c1C(F)(F)F | 5.21 µM (active)
33 | COc1ccccc1C(=O)N/N=C/c1ccc2c(c1)OCO2 | 3.29 µM (active)
34 | CSc1ncccc1C(=O)OCC(=O)c1cc(C)n(CC2CCCO2)c1C (centres undefined) | 0.464 µM (active)
35 | O=C(O)c1cnn(-c2nc(-c3ccc(Cl)cc3)cs2)c1C(F)(F)F | 13.1 µM (active)
36 | O=C(/C=C/c1cccs1)c1ccc(NC(=O)c2ccccc2F)cc1 | 13.1 µM (active)
37 | COc1ccc(-c2nc3ccc(NS(C)(=O)=O)cc3o2)cc1 | 1.17 µM (active)
38 | N/C(=N\OC(=O)c1ccc(Cl)cc1)c1cccnc1 | 2.61 µM (active)
39 | Cc1nc2ccccc2nc(C)c1=NOCc1ccc(C#N)cc1 | 11.7 µM (active)
40 | C=C(C)CNC(=O)CCc1nnc(Cc2cccc(C(F)(F)F)c2)o1 | 11.7 µM (active)
41 | Cc1ccc(OCCSc2nc(N)cc(N)n2)cc1 | 4.65 µM (active)
42 | COc1c(O)cc2oc(-c3ccc(O)c(O)c3)cc(=O)c2c1O | 5.21 µM (active)
43 | c1csc(CSc2nnc3sc4ccccc4n23)c1 | 8.26 µM (active)
44 | C/C(=N\NC(=O)c1sccc1C)c1cccnc1 | 4.14 µM (active)
45 | CC(O)c1ccc(OCCN(C)c2ccccn2)cc1 (centres undefined) | 16.5 µM (active)
46 | Cc1nn(Cc2ccccc2Cl)c(Cl)c1C(=O)NCCc1ccccc1 | 2.07 µM (active)
47 | Cc1ccc(C(=O)NCCc2c[nH]c3ccccc23)s1 | 5.21 µM (active)
48 | Cc1ccc(/C=N/NC(=S)N2CCOCC2)cc1 | 13.1 µM (active)
49 | C/C(=N\Nc1ccc(C)c(Cl)c1)c1cccnc1 | 13.1 µM (active)
50 | Brc1ccc(-c2ncc3ccccn23)cc1 | 7.36 µM (active)
51 | CNc1nn(-c2cccc(Cl)c2)nc1N | 4.47 µM (active)
52 | COc1ccc(Cl)cc1C(=O)Nc1ccc2oc(-c3ccc(C(C)(C)C)cc3)nc2c1 | 4.65 µM (active)
53 | COc1ccc(-c2cc(=NC(CC(C)C)C(=O)O)c3cc(C)ccc3o2)cc1 (centres undefined) | 0.369 µM (active)
54 | Cc1ccc(-c2noc(-c3ccccc3F)n2)cc1 | 1.47 µM (active)
